Reference: the supplement of paper PMC13380429
Structures can show the parent of a compound that is named as a salt. A number with no mark means an inactive call.

Test system: Vero E6 infected with SARS-CoV-2
Experiment: inhibition of SARS-CoV-2 cytopathic effect; higher = more antiviral protection, active = above 15
Conditions: 48 h

| Structure (SMILES) | inhibition of SARS-CoV-2 cytopathic effect (1 nM) | inhibition of SARS-CoV-2 cytopathic effect (8.33 nM) | inhibition of SARS-CoV-2 cytopathic effect (100 nM) | inhibition of SARS-CoV-2 cytopathic effect (833.33 nM) | inhibition of SARS-CoV-2 cytopathic effect (10000 nM) |
| --- | --- | --- | --- | --- | --- |
| CCC(CO)(C(=O)OC1CC2CCC(C1)[N+]2(C)C)c1ccccc1 (stereo not given) [troventol] | 1.78% | 6.67% | 0.13% | -1.03% | 2.53% |
| C=C[C@@H]1C[C@]1(NC(=O)[C@@H]1C[C@@H](Oc2ncc(OC)c3ccc(Cl)cc23)CN1C(=O)[C@@H](NC(=O)OC(C)(C)C)C(C)(C)C)C(=O)NS(=O)(=O)C1CC1 [asunaprevir] | -0.2% | 0.38% | 3.96% | 2.81% | -1.88% |
| O=C1c2c(O)cc(O)cc2O[C@H](c2cc(O)c(O)c(O)c2)[C@H]1O [dihydromyricetin] | 2.39% | 3.54% | 1.66% | 1.69% | -1.52% |
| CCOC(=O)c1ccc(N2NC(=O)/C(=C/c3ccc([N+](=O)[O-])o3)C2=O)cc1 | 1.63% | -1.91% | -0.91% | -2.48% | -6.2% |
| NC(=O)c1ccc(F)c2c1C[C@@H](N(C1CCC1)C1CCC1)CO2 [robalzotan] | -1.71% | 2.76% | 1.8% | 0.98% | 3.7% |
| Cn1cccc1/C=C1\C(=O)NC(=O)c2ccccc21 | 2.55% | -0.08% | -1.24% | -2.42% | 5% |
| COc1ccc(-c2cc(=O)c3c(O)c(OC)c(O)cc3o2)cc1OC [eupatilin] | 1.23% | -0.46% | 0.38% | 1.92% | 2.58% |
| CCOC(=O)c1ccc(N(C)c2csc(-c3ccccc3)n2)cc1 [neuropathiazol] | -0.18% | 1.78% | 0.85% | 2.12% | 2.67% |
| CCc1cc2c(s1)-n1c(C)nnc1CN=C2c1ccccc1Cl [etizolam] | 2.37% | 2.54% | -2.3% | 3.16% | 2.75% |
| Cc1cc(O)c2c(=O)c3c(O)cc(O)c4c5c(O)cc(O)c6c(=O)c7c(O)cc(C)c8c1c2c(c34)c(c78)c65 [hypericin] | 3.48% | -1.72% | -6.89% | -0.08% | -4.81% |
| CCC(=O)O[C@]1(C(=O)CCl)[C@@H](C)C[C@H]2[C@@H]3CCC4=CC(=O)C=C[C@]4(C)[C@@]3(F)[C@@H](O)C[C@@]21C [clobetasol-propionate] | 1.28% | 1.27% | 0.69% | 0.48% | 3.52% |
| CO/N=C1/C[C@@H](C(=O)NC[C@@H](O)c2ccccc2)N(C(=O)c2ccc(-c3ccccc3C)cc2)C1 [OT-R-antagonist-1] | -0.95% | 1.59% | -0.48% | 1.09% | -1.5% |
| CCOc1ccc(S(=O)(=O)O)c2cccnc12 [actinoquinol] | 0.25% | 0.94% | 0.78% | 1.14% | -3.36% |
| CC(=O)OC[C@H]1O[C@@H]([S-])[C@H](OC(C)=O)[C@@H](OC(C)=O)[C@@H]1OC(C)=O.CCP(CC)CC.[Au+] [auranofin] | 3.21% | 4.4% | 7.71% | 18.4% (active) | -21.1% |
| C=C1c2cccc(O)c2C(=O)C2=C(O)[C@]3(O)C(=O)C(C(N)=O)=C(O)[C@@H](N(C)C)[C@@H]3[C@@H](O)[C@H]12 [methacycline] | 1.27% | -0.1% | 1.49% | 0.36% | 2.34% |
| COC(=O)[C@@H]1CC2=CC(=O)CC[C@]2(C)[C@@]23O[C@@H]2C[C@@]2(C)[C@@H](CC[C@@]24CCC(=O)O4)[C@H]13 [eplerenone] | 0.06% | 2.8% | 0.3% | 1.53% | 0.25% |
| C[C@@H](O)[C@H]1C(=O)N2C(C(=O)O)=C(S[C@@H]3CN[C@H](CNS(N)(=O)=O)C3)[C@H](C)[C@H]12 [doripenem] | -0.14% | 0.27% | -2.53% | -0.35% | 0.46% |
| C[C@@H](C(=O)O)c1ccc(-c2ccccc2)c(F)c1 (racemic) [flurbiprofen-(+/-)] | 0.383% | 0.72% | 1.91% | 1.32% | -0.637% |
| CCCCc1ccc(C(N)=O)nc1 [bupicomide] | 2.98% | 0.4% | -0.52% | -0.04% | 3.08% |
| O=C(c1cncc(Br)c1)N1CCC(N2CCCC2)CC1 | -1.15% | -2.01% | -1.71% | -4.94% | 0.82% |

| Structure (SMILES) | inhibition of SARS-CoV-2 cytopathic effect (1 nM) | inhibition of SARS-CoV-2 cytopathic effect (8.33 nM) | inhibition of SARS-CoV-2 cytopathic effect (100 nM) | inhibition of SARS-CoV-2 cytopathic effect (833.33 nM) | inhibition of SARS-CoV-2 cytopathic effect (10000 nM) |
| --- | --- | --- | --- | --- | --- |
| CCCCCS(=O)(=O)CCCCCCCCCCn1c(-c2ccc(O)cc2)c(C)c2cc(O)ccc21 | 1.18% | -2.92% | -0.42% | -1.6% | -5.93% |
| COc1ccc(N(C)c2nc(C)nc3ccccc23)cc1 [verubulin] | 0.84% | 2.34% | -2.32% | 2.89% | 2.5% |
| CN(C)CC(=O)Nc1ccc2[nH]c(=O)c3ccccc3c2c1 | 1.34% | 2.81% | 1.23% | 5.19% | 6.44% |
| CCN1CCN(Cc2ccc(Nc3ncc(F)c(-c4cc(F)c5nc(C)n(C(C)C)c5c4)n3)nc2)CC1 [abemaciclib] | -2.71% | -0.27% | -1.26% | 11.9% | 12.3% |
| CC1CCN(CC[C@H]2CCCN2S(=O)(=O)c2cccc(O)c2)CC1 | 1.41% | 2.24% | 2.25% | 2.79% | 0.64% |
| Cn1cc(-c2ccc3ncc(Cc4ccc5ncccc5c4)n3n2)cn1 | -4.59% | -2.71% | -1.81% | 2.47% | 3.49% |
| C[C@H](N)Cc1c[nH]cn1 [alpha-methylhistamine-dihydrobromide-(S)-(+)] | -0.195% | -0.765% | 8.02% | 1.26% | 2.96% |
| Cc1ccccc1C(=O)c1ccc(Nc2ccc(Br)cc2N)cc1Cl | 1.98% | 1.13% | -4.39% | -0.22% | 3.01% |
| Cc1n[nH]c(C)c1Cc1sc2c(c1C(=O)N1C[C@H](O)CO1)c(=O)n(C)c(=O)n2CC(C)C | 1.42% | 3.88% | 0.66% | 1.3% | 1.69% |
| C[C@H](CSC(=O)c1ccccc1)C(=O)N1C[C@@H](Sc2ccccc2)C[C@H]1C(=O)O [zofenopril-calcium] | 0.93% | -2.52% | -3.63% | -4.57% | -1.54% |
| C[C@H](NC[C@H](O)CP(=O)(O)CC1CCCCC1)c1ccc(Cl)c(Cl)c1 | 0.9% | -0.56% | -1.52% | 0.84% | 0.91% |
| O=C(O)c1cc(-c2ccc(F)cc2F)ccc1O [diflunisal] | 1.75% | -3.3% | 2.12% | 1.36% | 0.19% |
| COC(=O)c1c(C)[nH]c(C)c1C(=O)c1ccccc1Cc1ccccc1 | 1.06% | -1.02% | 0.4% | -3.62% | -3.09% |
| CNC(=O)c1nn(C)c2c1C(C)(C)Cc1cnc(Nc3ccc(N4CCN(C)CC4)cc3)nc1-2 | 0.32% | 0.79% | 1.17% | -4.6% | -10.3% |
| COc1cccc(NC(=O)/C=C/c2ccc(Cl)cc2)c1 | -1.02% | -1.96% | -1% | -0.56% | -4.87% |
| O=C1NCCc2[nH]c(-c3ccncc3)cc21 | -0.31% | -0.69% | -1% | -0.56% | -3.45% |
| c1ccc2sc(SNC3CCCCC3)nc2c1 [N-cyclohexyl-2-benzothiazolesulfenamide] | 2.74% | 0.54% | -0.9% | -0.46% | -3.64% |
| CN(C)CCNc1nc2cc(O)ccc2c2c1C(=O)c1ccccc1-2 | 0.16% | 1.19% | -1.3% | -7.91% | -23.6% |
| CCNC(=O)[C@@H]1CCCN1C(=O)[C@H](CCCNC(=N)N)NC(=O)[C@H](CC(C)C)NC(=O)[C@@H](C)NC(=O)[C@H](Cc1ccc(O)cc1)NC(=O)[C@H](CO)NC(=O)[C@H](Cc1c[nH]c2ccccc12)NC(=O)[C@H](Cc1cnc[nH]1)NC(=O)[C@@H]1CCC(=O)N1 [alarelin] | -0.73% | -1.67% | 0.97% | 1.34% | -0.57% |
